Tau fluor cs – Counterscreen qHTS for Inhibitors of Tau Fibril Formation, Fluorescence Polarization; AID 1463, 2008; tau K18 P301L Alexa594 fluorescence, heparin fibrillization; 280,000 tested, 0.93% active; Potency, µM (series often up to 57.7 µM), without a hit: top-dose activity change, negative = decrease; further: potency means the concentration at half of the fitted maximal effect; on the % scale 0 is the no-effect control and ±100 the full control effect; nearly all actives have a fitted effect of over 55% in size
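Human tau K18 P301L (15 uM unlabeled, 0.24 uM Alexa 594-labeled) in 100 mM sodium acetate pH 7 with 20 uM heparin, 6 hr at 37 C. ThT 30 uM added, 1 hr ambient; Alexa 594 FP and total fluorescence read at 555/632 nm.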
Tau ThT inhib – qHTS for Inhibitors of Tau Fibril Formation, Thioflavin T Binding | recombinant tau K18 P301L (four-repeat tau fragment), heparin-induced fibrillization, ThT fluorescence | Potency, µM (doses to about 57.4 µM), for inactives: at the top dose activity, negative = inhibition, usual class: inhibitors | 270,000 tested, 2.1% active; further: potency means the concentration at half of the fitted maximal effect; on the % scale 0 is the no-effect control and ±100 the full control effect; nearly all actives have a fitted effect of over 55% in size
Target sequence (P10636 561-689 P618L limits assumed): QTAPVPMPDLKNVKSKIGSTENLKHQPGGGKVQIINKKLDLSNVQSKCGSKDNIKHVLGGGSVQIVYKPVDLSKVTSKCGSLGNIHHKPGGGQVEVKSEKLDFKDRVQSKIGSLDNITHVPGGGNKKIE
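Tau K18 P301L fragment (15 uM unlabeled plus 0.24 uM Alexa 594-labeled) in 100 mM sodium acetate pH 7 with compound, fibrillization induced by 20 uM heparin for 6 hr at 37 C. Thioflavin T (30 uM) added, fluorescence read after 1 hr (ex 450, em 510 nm).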
LMNA splice mod – qHTS Assay for Modulators of Lamin A Splicing; HeLa LMNA splicing GFP/RFP minigene ratio, 48 h; Potency, µM (doses to about 46.1 µM), for inactives: at the top dose ratio change, negative = inhibition, actives largely listed as inhibitors; 200,000 tested, 0.01% active; active means well fitted inhibition curve with a large enough effect in the signal ratio, with a control signal flat, not every such curve was filed as active; inconclusive means small, poorly fitted or top-dose-only effect, or effect the other way, or a change in a side signal; the % refers to the signal ratio; further: potency means the concentration at half of the fitted maximal effect; on the % scale 0 is the no-effect control and ±100 the full control effect
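Read-out is the ratio of GFP to DsRed2 object intensity, acquired by 488 nm laser-scanning cytometry on HeLa lamin A-EGFP minigene reporter cells. Compound incubation 48 hrs at 37 °C in Opti-MEM with 2% FBS; DMSO 0.5% final.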
JMJD2E inh – qHTS Assay for Inhibitors of Human Jumonji Domain Containing 2E (JMJD2E) | 230,000 tested, 1.6% active | Potency, µM (highest dose often 57.1 µM), without a hit: at the top dose activity change, negative = inhibition, hits mostly inhibitors | Lysine-specific demethylase 4E (Homo sapiens), B2RXH2 | JMJD2E catalytic domain, FDH-coupled NADH fluorescence (FDH is formaldehyde dehydrogenase);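 further: potency means the concentration at half of the fitted maximal effect; 0% = wells with enzyme and -100% = buffer wells without enzyme; nearly all actives have a fitted effect of over 50% in size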
Target sequence (B2RXH2 1-337 limits assumed): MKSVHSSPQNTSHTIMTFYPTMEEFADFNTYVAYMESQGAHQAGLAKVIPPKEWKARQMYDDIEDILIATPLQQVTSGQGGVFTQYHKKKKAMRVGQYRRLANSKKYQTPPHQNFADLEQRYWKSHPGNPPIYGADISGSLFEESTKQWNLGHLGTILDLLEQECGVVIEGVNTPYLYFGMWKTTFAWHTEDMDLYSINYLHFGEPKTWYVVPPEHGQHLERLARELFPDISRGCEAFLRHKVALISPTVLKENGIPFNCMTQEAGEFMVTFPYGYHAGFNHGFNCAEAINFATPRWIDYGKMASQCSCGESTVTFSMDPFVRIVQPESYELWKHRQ
CBFb RUNX1 block – qHTS Assay for Compounds Blocking the Interaction Between CBF-beta and RUNX1 for the Treatment of Acute Myeloid Leukemia; Runt-related transcription factor 1 (Homo sapiens) + Core-binding factor subunit beta …; AlphaScreen CBFb-His/RUNX1-biotin binding, biochemical; Potency, µM (series often up to 59.8 µM), for inactives: at the highest dose activity, negative = inhibition, most hits filed as inhibitors; 230,000 tested, under 10 active; further: % of control where 0% means no effect
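Interaction loss through any mechanism counts as activity. Pre-formed complex of His-CBF-beta and biotin-RUNX1 (30 nM apiece) is incubated with compound 15 min, then with 50 ng nickel and 50 ng streptavidin beads for 90 min before AlphaScreen detection.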
Tau fibril FP – qHTS for Inhibitors of Tau Fibril Formation, Fluorescence Polarization | K18 P301L tau heparin fibrillization, Alexa594 FP, 6 h | Potency, µM (highest dose often 57.7 µM), without a hit: at the highest dose activity, negative = inhibition, hits mostly inhibitors | 280,000 tested, 0.39% active | AID 1468, 2008; further: potency means the concentration at half of the fitted maximal effect; on the % scale 0 is the no-effect control and ±100 the full control effect; nearly all actives have a fitted effect of over 55% in size
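Steps: dispense K18 P301L tau (15 uM plus 0.24 uM Alexa 594 tracer, final) in pH 7 sodium acetate; add compound; add heparin (20 uM final); incubate 6 hr, 37 C; add ThT (30 uM final); after 1 hr ambient, read FP.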
* marks the source's active call; other numbers are inactive results; ? = inconclusive; . = no result shown; ! = not confirmed by another sample; [ ] = another dose, or the depositor's remark. Most compounds without a hit are left out; they make up all but 3.2% or so of the library. Unless noted, the call rests on the fitted dose curve; in most records, active means well fitted curve in the direction sought with a large enough effect; inconclusive means small, poorly fitted or top-dose-only effect, or another doubt; inactive means no such curve, though single readings can be large; an effect the other way counts as inactive or inconclusive.

SMILES	Tau fluor cs	Tau ThT inhib	LMNA splice mod	JMJD2E inh	CBFb RUNX1 block	Tau fibril FP
O=C(N/N=C/c1ccc(-c2ccc([N+](=O)[O-])cc2)o1)c1cccnc1	-14%	?	?	-19%	14%	-3%
Cc1sc2ncn(CC(=O)N3CCN(c4cccc(Cl)c4)CC3)c(=O)c2c1S(=O)(=O)N1CCN(c2ncccn2)CC1	-24%	0%	.	.	.	2%
COc1ccc(N/C=C\C(=O)c2ccc3c(c2)OCO3)cc1	-28%	?	5%	-2%	0%	3%
COc1ccc(S(=O)(=O)NCc2ccccc2)cc1	-5%	-7%	-7%	-5%	-3%	4%
CCC(=O)Oc1c(C(=O)CC)cc2c(C)cc(=O)oc2c1C	-8%	-12%	?	3%	-3%	-8%
COc1ccc(-c2cc(C(F)(F)F)nc(SCC(=O)NCc3ccc(Cl)cc3)n2)cc1	-9%	10%	.	.	.	?
N#Cc1sc2nc(N3CCCCC3)c3c(c2c1N)CCCC3	16µM*[quencher]	?	?	?	12%	10%
CCOC(=O)N1CC(C)N(/[N+]([O-])=N/Oc2ccc([N+](=O)[O-])cc2[N+](=O)[O-])CC1C (stereo unspecified)	.	.	.	.	6%	.
O=C(Nc1nnc(CC2=CCCCC2)s1)Nc1ccccc1F	-21%	-2%	.	14%	9%	-16%
COCCn1c(=O)c(-c2ccc(Cl)cc2)nc2cnc(N(C)C)nc21	.	.	20%	.	.	.
CCNc1ncc2nc(-c3ccc(F)cc3)c(=O)n(-c3ccc(OC)cc3)c2n1	.	.	29%	.	.	.
COc1nc(Nc2ccc(O)cc2)nc(OC(C(F)(F)F)C(F)(F)F)n1	?	4%	-7%	-6%	9%	7%
N#C/C(=C/c1ccc(N2CCCCCC2)o1)c1cccc(F)c1	?	14µM*	2%	0%	10%	?
Cc1ccc(Nc2nc(-c3ccncc3)cs2)cc1	-28%	?	-20%[46 µM]	10%	2%	-1%
Cc1ccc(Sc2ccccc2CN(C)C)c(N)c1	.	.	.	.	19%	.
COc1c(Cl)cc(Cl)cc1CNCCSc1nnnn1C	-13%	-9%	.	.	.	0%
COc1ccc(-n2nnc3c(SCC(=O)Nc4ccc5c(c4)OCCO5)ncnc32)cc1	?	?	-6%	?	-2%	-9%
COCCNC(=O)c1c[nH]c2ccc(S(=O)(=O)N3CCc4ccccc43)cc2c1=O	?	-1%	.	7%	5%	?
CC(C)CO/N=C1/C[C@@H](O)[C@@H](O)[C@@H]2[C@@H]3C(=O)N([C@@H](C)c4ccccc4)C(=O)[C@H]3CC[C@H]12	-5%[11.6 µM]	-1%[11.5 µM]	.	.	6%[13.1 µM]	?
Nc1ccc2nn(-c3ccccc3)nc2c1	?	?	-17%[46 µM]	?	8%	-2%
O=C(COC(=O)c1cc(S(=O)(=O)N2CCc3ccccc3C2)ccc1Cl)NCc1ccco1	?	32µM*	15%	-3%	-3%	?
Cc1oc2ncnc(N3CCOCC3)c2c1C(=O)N1CCN(c2cccc(C(F)(F)F)c2)CC1	-4%	-3%	-18%[46 µM]	.	.	-4%
CN(C)C(=S)N=Nc1[nH]c2ccccc2c1O	-24%	16µM*	?	18%	-2%	-23%
CCOC(=O)C1=C(C)NC2=C(C(=O)c3ccccc32)C1c1cccnc1 (stereo unspecified)	-9%	?	-1%	2%	2%	6%
CC1(OC(=O)c2cccs2)C(=O)C=C2C=C(c3ccsc3)OC=C2C1=O (stereo unspecified)	-4%	-2%	.	-3%	6%	?
SMILES	Tau fluor cs	Tau ThT inhib	LMNA splice mod	JMJD2E inh	CBFb RUNX1 block	Tau fibril FP
CCOc1ccc(N=Nc2c(N)[nH][nH]c2=O)cc1	11%	8%	9%	-5%	1%	12%
CCC(=O)C1=C(c2ccc(F)cc2)N(C(=O)CC)n2c(nnc2-c2ccc(OC)cc2)S1	-20%	?	?	.	.	?
COc1cccc(/C=C/C(=O)Nc2ccc3[nH]c(=O)[nH]c3c2)c1	-8%	2%	.	0%	-1%	-1%
CCOC(=O)c1[nH]c2c(c1Cc1ccccc1OC)C(=O)CC(c1ccc(OCC)cc1)C2 (stereo unspecified)	-18%	-9%	.	.	.	-2%
O=c1/c(=C\c2cc([N+](=O)[O-])cc([N+](=O)[O-])c2O)sc2nc3ccccc3n12	?	5µM*	.	?	?	?
CN(C)c1ccc(N/C=C/C(=O)c2ccco2)cc1	?	2µM*	21%	6%	-13%	?
COc1ccc(CN2C=C3C(=O)C(C)(OC(=O)C4CCCC4)C(=O)C=C3C=C2c2ccsc2)cc1 (stereo unspecified)	-7%[11.6 µM]	18µM*!	-1%[9.22 µM]	?	?	?
Oc1c(C=Nc2cccnc2)sc2ccccc12	-12%	13µM*	-4%	?	-5%	11%
CN(C)CCNc1nc2sc3c(c2c(=O)n1CCc1ccccc1)CCCCC3	13µM*[quencher]	?	.	-10%	0%	?
CC1=CC2=NC(=O)/C(=C\c3cc(C)n(-c4cccc(Cl)c4)c3C)C(=N)N2O1	-12%	-8%	-12%	28µM*	-5%	-8%
COc1ccc(-c2csc(Nc3ccc(S(=O)(=O)Nc4cc(OC)nc(OC)n4)cc3)n2)cc1	11µM*[quencher]	16µM*	?	-4%	0%	3%
O=S1(=O)C=C(Sc2nc3cc(Cl)ccc3o2)c2ccccc21	7.1µM*[quencher]	?	?	?	-6%	25µM*
CCN(CC)c1ccc(C=N/C(C#N)=C(\N)C#N)cc1	14%	2µM*	-1%	-10%	-8%	?
Cc1ccc(NC(=O)CN2C(=O)N/C(=C/c3ccco3)C2=O)cc1	-24%	?	-1%	16µM*	?	?
CCn1c(-c2cc(-c3ccccc3)sc2N)n[nH]c1=S	14µM*[quencher]	?	.	2%	-13%	10%
COc1cc(/C=N/NC(=O)C(=O)/C=C2\NC3(CCCC3)Cc3ccccc32)ccc1O	?	?	?	-9%	?	?
COc1cccc(C(=O)Nc2ccc3nc(N4CCOCC4)cc(C)c3c2)c1	?	5µM*	?	-10%	10%	13%

Source: PubChem BioAssay (National Center for Advancing Translational Sciences (NCATS))
